Results taken from PubChem BioAssay AID1159580 (chemical genetic matrix, 2015).
The whole screen tested about 5,500 compounds, of which about 2,000 (36%) were called active. Another 18% or so got no clear call; they are omitted. No stated cut-off is given here; in the data, active means normalized growth mostly below about 0.91 (no sharp cut-off); inconclusive means no clear call, values can overlap the other calls; inactive means mostly above about 0.92. This is one part of the list.

Assay: chemical genetic growth profiling, strain panel (AID 1159580);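 further: tested at 20 µM; growth read once vehicle control cultures reached saturation at 30 °C; 1 = growth at the plate median or of vehicle wells; lower values mean less growth of the strain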
Conditions: growth OD

Measured: normalized growth

CC(=O)C1CCC2C3CC(=O)C4=CC(=O)CCC4(C)C3CCC12C (stereo unspecified)
inactive: S. cerevisiae deletion strains, locus YAL013W, strain DEP1, active compounds read low 0.971 | S. cerevisiae deletion strains, locus YBR021W, strain FUR4, active compounds read low 0.995 | S. cerevisiae deletion strains, locus YBR229C, strain ROT2, active compounds read low 0.955 | S. cerevisiae deletion strains, locus YCL029C, strain bik1, active compounds read low 0.972 | S. cerevisiae deletion strains, locus YDL035C, strain GPR1, active compounds read low 0.971 | S. cerevisiae deletion strains, locus YDL074C, strain BRE1, active compounds read low 0.875 | S. cerevisiae deletion strains, locus YDL101C, strain DUN1, active compounds read low 0.935 | S. cerevisiae deletion strains, locus YDL134C, strain PPH21, active compounds read low 0.976 | S. cerevisiae deletion strains, locus YDL185W, strain tfp1, active compounds read low 0.946 | S. cerevisiae deletion strains, locus YDL192W, strain arf1, active compounds read low 0.982 | S. cerevisiae deletion strains, locus YDR101C, strain arx1, active compounds read low 0.99 | S. cerevisiae deletion strains, locus YDR150W, strain NUM1, active compounds read low 0.95 | S. cerevisiae deletion strains, locus YDR162C, strain NBP2, active compounds read low 0.866 | S. cerevisiae deletion strains, locus YDR318W, strain mcm21, active compounds read low 0.996 | S. cerevisiae deletion strains, locus YDR388W, active compounds read low 0.983 | S. cerevisiae deletion strains, locus YDR502C, strain sam2, active compounds read low 0.95 | S. cerevisiae deletion strains, locus YEL061C, strain CIN8, active compounds read low 0.981 | S. cerevisiae deletion strains, locus YER110C, active compounds read low 0.971 | S. cerevisiae deletion strains, locus YER155C, strain BEM2, active compounds read low 1 | S. cerevisiae deletion strains, locus YER167W, strain BCK2, active compounds read low 0.995 | S. cerevisiae deletion strains, locus YGL078C, strain dbp3, active compounds read low 0.979 | S. cerevisiae deletion strains, locus YGL086W, strain mad1, active compounds read low 1.01 | S. cerevisiae deletion strains, locus YGL248W, strain PDE1, active compounds read low 0.967 | S. cerevisiae deletion strains, locus YGR078C, strain PAC10, active compounds read low 0.928 | S. cerevisiae deletion strains, locus YGR135W, strain pre9, active compounds read low 0.926 | S. cerevisiae deletion strains, locus YGR229C, strain SMI1, active compounds read low 1.03 | S. cerevisiae deletion strains, locus YGR252W, strain gcn5, active compounds read low 1.02 | S. cerevisiae deletion strains, locus YHR030C, strain SLT2, active compounds read low 0.995 | S. cerevisiae deletion strains, locus YHR079C, strain IRE1 (second series), active compounds read low 0.984 | S. cerevisiae deletion strains, locus YHR094C, strain hxt1, active compounds read low 0.982 | S. cerevisiae deletion strains, locus YHR129C, strain ARP1, active compounds read low 0.985 | S. cerevisiae deletion strains, locus YHR200W, strain rpn10, active compounds read low 0.982 | S. cerevisiae deletion strains, locus YIL066C, strain RNR3, active compounds read low 0.948 | S. cerevisiae deletion strains, locus YIL073C, strain SPO22, active compounds read low 0.99 | S. cerevisiae deletion strains, locus YIL125W, strain kgd1, active compounds read low 0.983 | S. cerevisiae deletion strains, locus YIR030C, strain dcg1, active compounds read low 0.982 | S. cerevisiae deletion strains, locus YJL095W, strain BCK1, active compounds read low 0.965 | S. cerevisiae deletion strains, locus YJL134W, strain LCB3, active compounds read low 0.975 | S. cerevisiae deletion strains, locus YJL168C, strain set2, active compounds read low 0.978 | S. cerevisiae deletion strains, locus YJL187C, strain SWE1 (second series), active compounds read low 0.931 | S. cerevisiae deletion strains, locus YJR043C, strain POL32, active compounds read low 1.01 | S. cerevisiae deletion strains, locus YJR075W, strain HOC1, active compounds read low 0.953 | S. cerevisiae deletion strains, locus YKL009W, strain mrt4, active compounds read low 0.968 | S. cerevisiae deletion strains, locus YKL068W, active compounds read low 0.982 | S. cerevisiae deletion strains, locus YKL085W, strain MDH1 (second series), active compounds read low 0.943 | S. cerevisiae deletion strains, locus YKL085W, strain MDH1, active compounds read low 0.943 | S. cerevisiae deletion strains, locus YKL190W, strain CNB1, active compounds read low 0.964 | S. cerevisiae deletion strains, locus YKR001C, strain vps1, active compounds read low 0.971 | S. cerevisiae deletion strains, locus YLR039C, strain RIC1, active compounds read low 0.735 | S. cerevisiae deletion strains, locus YLR058C, strain SHM2, active compounds read low 0.971 | S. cerevisiae deletion strains, locus YLR102C, strain apc9, active compounds read low 0.971 | S. cerevisiae deletion strains, locus YLR262C, strain YPT6, active compounds read low 0.749 | S. cerevisiae deletion strains, locus YLR268W, strain sec22, active compounds read low 0.928 | S. cerevisiae deletion strains, locus YLR330W, strain CHS5, active compounds read low 0.989 | S. cerevisiae deletion strains, locus YLR342W, strain FKS1 (second series), active compounds read low 1.01 | S. cerevisiae deletion strains, locus YLR371W, strain rom2, active compounds read low 0.986 | S. cerevisiae deletion strains, locus YLR418C, strain cdc73, active compounds read low 0.862 | S. cerevisiae deletion strains, locus YML016C, strain PPZ1, active compounds read low 0.979 | S. cerevisiae deletion strains, locus YML032C, strain rad52, active compounds read low 1.01 | S. cerevisiae deletion strains, locus YML124C, strain tub3, active compounds read low 0.998 | S. cerevisiae deletion strains, locus YMR078C, strain ctf18, active compounds read low 0.968 | S. cerevisiae deletion strains, locus YMR223W, strain ubp8, active compounds read low 1 | S. cerevisiae deletion strains, locus YMR263W, strain SAP30, active compounds read low 0.936 | S. cerevisiae deletion strains, locus YMR307W, strain GAS1, active compounds read low 1.01 | S. cerevisiae deletion strains, locus YNL067W, strain RPL9B, active compounds read low 0.936 | S. cerevisiae deletion strains, locus YNL128W, strain TEP1, active compounds read low 0.924 | S. cerevisiae deletion strains, locus YNL153C, strain GIM3, active compounds read low 0.922 | S. cerevisiae deletion strains, locus YNL233W, strain BNI4, active compounds read low 0.972 | S. cerevisiae deletion strains, locus YNL250W, strain rad50, active compounds read low 0.948 | S. cerevisiae deletion strains, locus YNL271C, strain bni1, active compounds read low 0.983 | S. cerevisiae deletion strains, locus YNL298W, strain CLA4, active compounds read low 0.968 | S. cerevisiae deletion strains, locus YNL307C, strain MCK1, active compounds read low 0.971 | S. cerevisiae deletion strains, locus YNL322C, strain KRE1, active compounds read low 0.977 | S. cerevisiae deletion strains, locus YNR052C, strain pop2, active compounds read low 0.989 | S. cerevisiae deletion strains, locus YOL006C, strain TOP1, active compounds read low 0.846 | S. cerevisiae deletion strains, locus YOL012C, strain htz1 0.923 | S. cerevisiae deletion strains, locus YOL147C, strain pex11, active compounds read low 0.99 | S. cerevisiae deletion strains, locus YOR061W, strain CKA2, active compounds read low 0.942 | S. cerevisiae deletion strains, locus YOR069W, strain VPS5, active compounds read low 0.975 | S. cerevisiae deletion strains, locus YOR136W, strain idh2, active compounds read low 0.984 | S. cerevisiae deletion strains, locus YOR144C, strain elg1, active compounds read low 0.988 | S. cerevisiae deletion strains, locus YOR184W, strain ser1, active compounds read low 0.959 | S. cerevisiae deletion strains, locus YOR316C, strain cot1, active compounds read low 0.968 | S. cerevisiae deletion strains, locus YPL055C, strain LGE1, active compounds read low 0.852 | S. cerevisiae deletion strains, locus YPL241C, strain CIN2, active compounds read low 0.974 | S. cerevisiae deletion strains, locus YPR119W, strain clb2, active compounds read low 0.99 | S. cerevisiae deletion strains, locus YPR141C, strain kar3, active compounds read low 0.957 | S. cerevisiae deletion strains, locus YPR163C, strain tif3, active compounds read low 0.967 | S. cerevisiae deletion strains, locus YPR167C, strain met16, active compounds read low 0.979 | S. cerevisiae deletion strains, strain wtn01, active compounds read low 0.951 | S. cerevisiae strains, strain wild type, active compounds read low 0.972
